Measurements: PubChem BioAssay (Tox21)
Records with an inconclusive call do not appear. Where a call stands in place of a potency, no number is given. A number with no mark means an inactive call. The source made the active and inactive calls. Unless noted, calls come from the whole dose curve; as a rule, active = well fitted curve in the direction sought with a large enough effect in the repeat runs; inconclusive = weak or mixed curves; inactive = no such curve, though single readings can be large; an effect the other way counts as inactive or inconclusive.

Columns and labels:
[1] = target: Aryl hydrocarbon receptor (Homo sapiens) (UniProt P35869); assay: qHTS assay to identify small molecule that activate the aryl hydrocarbon receptor (AhR) signaling pathway (AID 743085); note: nearly all actives have a fitted effect of over 15% in size; note: potency is the fitted concentration of half-maximal effect;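 for activation: HG2L7.5c1 human HepG2 liver cells with stably integrated DRE-driven firefly reporter; series mostly up to about 70 µM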
How it was run: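 Steps: seed HepG2-AhR-luc cells; allow 5 h at 37C; pin-transfer test compound or vehicle; incubate 24 h at 37C; add viability dye (30 min, 37C) and read fluorescence; add luciferase substrate (30 min, RT) and read luminescence.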

[2] = target: Peroxisome proliferator-activated receptor gamma (Homo sapiens) (UniProt P37231); assay: qHTS assay to identify small molecule agonists of the peroxisome proliferator-activated receptor gamma (PPARg) signaling pathway (AID 743094; active = well fitted activation curve with a large enough effect in the signal ratio in the repeat runs, not every such curve was filed as active; the % refers to the signal ratio)
How it was run: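 Beta-lactamase FRET fluorescence was the read-out after a 1 h room-temperature substrate step, following 17 h compound treatment at 37C of HEK293H cells expressing a UAS-driven bla reporter responsive to PPARg.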

[3] = qHTS assay to identify small molecule phospholipidosis (PLD) inducers (AID 1259344; active = well fitted curve in the direction sought with a large enough effect; an effect the other way counts as inactive or inconclusive)
How it was run: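 HepG2 cells on collagen I, attached 4 h at 37 C, were co-treated with compound and LipidTOX Red dye for 24 h at 37 C, then fixed with paraformaldehyde plus Hoechst 33342 and imaged by high-content microscopy for phospholipid accumulation.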

[4] = target: Nuclear receptor subfamily 1 group I member 2 (Rattus norvegicus) (UniProt Q9R1A7); assay: Rat pregnane X receptor (rPXR) activation by small molecules, qHTS assay (AID 1346983); conditions: rPXR luciferase reporter cells, One-Glo luminescence, 24 h; max activation: stronger effect = higher value; note: nearly all actives have a fitted effect of over 20% in size; note: potency is the fitted concentration of half-maximal effect
How it was run: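 Cell-based rPXR luciferase reporter assay, 2,000 cells per well, rested 5hr at 37 C before compound addition in DMSO, then 24 hr at 37 C. One-Glo reagent was added and luminescence read after 30 min at room temperature.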

[5] = target: Nuclear receptor subfamily 1 group I member 2 (Homo sapiens) (UniProt O75469); assay: CYP3A4 induction through human pregnane X receptor (PXR) by small molecules, qHTS assay (AID 1346984); note: nearly all actives have a fitted effect of over 40% in size
How it was run: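 Luminescence readout: luciferase signal after One-Glo (30 min, room temperature), following 3 h at 37C with 3uM final Luciferin-IPA P450 substrate. Cells were DPX-2 (HepG2, PXR/CYP3A4-luc co-transfected) dosed for 24 h.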

[6] = target: Nuclear receptor subfamily 1 group I member 2 (Homo sapiens) (UniProt O75469); assay: Human pregnane X receptor (PXR) activation by small molecules, qHTS assay (AID 1346985); note: nearly all actives have a fitted effect of over 40% in size; note: potency is the fitted concentration of half-maximal effect
How it was run: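 DPX-2 cells (HepG2 co-transfected with a PXR response element and a CYP3A4-promoter luciferase construct) were seeded at 2,000 per well, rested 5 hr at 37C, then exposed to DMSO-dissolved compounds for 24 hr. Activation was read as luciferase luminescence.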

[7] = qHTS assay to identify aromatase inhibitors - cell viability counter screen (AID 743084);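 note: cells stimulated with testosterone during compound exposure; nearly all actives have a fitted effect of over 55% in size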; note: potency is the fitted concentration of half-maximal effect
[8] = qHTS assay to identify small molecule that activate the aryl hydrocarbon receptor (AhR) signaling pathway - cell viability counter screen (AID 743086);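 note: HepG2 liver cells carrying the AhR DRE luciferase reporter; series mostly up to about 70 µM; nearly all actives have a fitted effect of over 45% in size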
How it was run: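 HepG2-AhR-luc (HG2L7.5c1) cells, 4000/well, were preincubated 5 h at 37C, exposed to compound in qHTS format for 24 hr at 37C, then given CellTiter-Fluor for 30 min; viability was read as fluorescence in the reporter wells.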

Sequence of Peroxisome proliferator-activated receptor gamma (Homo sapiens) (P37231 whole entry, looked up): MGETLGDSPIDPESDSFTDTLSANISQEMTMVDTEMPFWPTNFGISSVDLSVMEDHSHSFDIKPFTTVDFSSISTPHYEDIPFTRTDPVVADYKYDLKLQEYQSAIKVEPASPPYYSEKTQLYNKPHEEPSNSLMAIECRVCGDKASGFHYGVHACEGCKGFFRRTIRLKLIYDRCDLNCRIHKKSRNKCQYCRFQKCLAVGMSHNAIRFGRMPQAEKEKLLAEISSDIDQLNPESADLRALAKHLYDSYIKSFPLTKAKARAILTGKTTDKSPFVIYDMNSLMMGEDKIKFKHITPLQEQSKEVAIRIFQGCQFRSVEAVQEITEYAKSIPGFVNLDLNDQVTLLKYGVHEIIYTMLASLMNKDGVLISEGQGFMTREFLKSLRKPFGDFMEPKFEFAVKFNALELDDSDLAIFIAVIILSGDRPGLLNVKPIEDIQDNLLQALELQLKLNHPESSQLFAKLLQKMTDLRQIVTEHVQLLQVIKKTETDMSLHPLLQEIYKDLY
Sequence of Nuclear receptor subfamily 1 group I member 2 (Rattus norvegicus) (Q9R1A7 whole entry, looked up): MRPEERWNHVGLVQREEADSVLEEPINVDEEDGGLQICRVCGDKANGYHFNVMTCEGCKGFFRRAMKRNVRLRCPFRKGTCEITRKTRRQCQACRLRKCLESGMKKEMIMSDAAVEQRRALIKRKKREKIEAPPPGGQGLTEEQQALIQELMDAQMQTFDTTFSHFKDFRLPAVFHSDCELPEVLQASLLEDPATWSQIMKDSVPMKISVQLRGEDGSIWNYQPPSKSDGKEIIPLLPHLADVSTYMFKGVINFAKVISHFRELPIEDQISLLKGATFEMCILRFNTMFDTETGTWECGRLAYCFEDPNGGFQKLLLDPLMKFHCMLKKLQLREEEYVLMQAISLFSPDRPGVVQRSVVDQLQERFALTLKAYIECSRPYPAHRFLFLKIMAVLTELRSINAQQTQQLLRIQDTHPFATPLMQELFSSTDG
Sequence of Aryl hydrocarbon receptor (Homo sapiens) (P35869 whole entry, looked up): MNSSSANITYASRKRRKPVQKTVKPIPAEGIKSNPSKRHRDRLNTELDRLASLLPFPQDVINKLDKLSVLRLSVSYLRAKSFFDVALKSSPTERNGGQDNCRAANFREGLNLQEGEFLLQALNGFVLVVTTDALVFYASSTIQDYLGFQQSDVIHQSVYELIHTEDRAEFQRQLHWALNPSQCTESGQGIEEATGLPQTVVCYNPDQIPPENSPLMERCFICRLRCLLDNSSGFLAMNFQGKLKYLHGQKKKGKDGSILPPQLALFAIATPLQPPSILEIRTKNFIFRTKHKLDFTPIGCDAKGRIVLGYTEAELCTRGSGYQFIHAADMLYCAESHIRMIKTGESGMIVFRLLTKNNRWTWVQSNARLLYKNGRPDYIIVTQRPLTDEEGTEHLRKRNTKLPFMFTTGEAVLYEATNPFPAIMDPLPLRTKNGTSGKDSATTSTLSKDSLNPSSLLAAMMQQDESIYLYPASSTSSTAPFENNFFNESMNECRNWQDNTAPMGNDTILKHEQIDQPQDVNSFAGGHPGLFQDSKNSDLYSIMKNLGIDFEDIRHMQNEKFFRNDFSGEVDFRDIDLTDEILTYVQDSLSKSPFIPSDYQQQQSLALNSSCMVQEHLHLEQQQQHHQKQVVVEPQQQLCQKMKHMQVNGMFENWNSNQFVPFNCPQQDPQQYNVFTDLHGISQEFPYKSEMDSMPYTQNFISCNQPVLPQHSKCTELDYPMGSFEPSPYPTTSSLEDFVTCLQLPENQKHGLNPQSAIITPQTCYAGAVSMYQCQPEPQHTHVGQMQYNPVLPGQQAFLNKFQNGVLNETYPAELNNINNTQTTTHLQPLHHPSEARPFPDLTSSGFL

For `CN1CCN(C(c2ccccc2)c2ccc(Cl)cc2)CC1` (stereo not drawn), the Potency [1] was “inactive”, the Potency [2] was “inactive” and the Potency [3] was “inactive”. For the same molecule, the max activation [4] was -0.288%, the Potency [5] was “inactive” and the Potency [6] was “inactive”.
For `C[C@H]1[C@@H](OC(=O)CCC(=O)O)O[C@@H]2OC3(C)CC[C@H]4[C@H](C)CC[C@@H]1[C@@]24OO3`, the Potency [1] was “inactive”, the Potency [3] was “inactive” and the max activation [4] was -13.4%. For the same molecule, the Potency [5] was “inactive” and the Potency [6] was “inactive”.
For `CC(C)(C)NCC(O)CSc1nc(-c2ccc(C(N)=O)s2)cs1` (stereo not drawn), the Potency [7] was “inactive”, the Potency [8] was “inactive” and the Potency [2] was “inactive”. For the same molecule, the Potency [3] was “inactive”, the max activation [4] was -4.09% and the Potency [5] was “inactive”. For the same molecule, the Potency [6] was “inactive”.
In the case of `CN1c2cc(O)c(N=NC(N)=O)cc2CC1S(=O)(=O)O` (stereo not drawn), the Potency [1] is reported as “inactive”, the Potency [2] is reported as “inactive” and the Potency [3] is reported as “inactive”. For the same molecule, the max activation [4] was 0.153%, the Potency [5] was “inactive” and the Potency [6] was “inactive”.
In the case of `CCN(CC)CCCC(C)Nc1cc(/C=C/c2ccccc2Cl)nc2cc(Cl)ccc12` (stereo not drawn), the Potency [1] is reported as 26.6 µM (active), the Potency [2] is reported as “inactive” and the Potency [3] is reported as “inactive”. The max activation [4] was -1.25%, the Potency [5] was “inactive” and the Potency [6] was 22.4 µM (active).
For `CO[C@H]1C[C@@H]2CC[C@@H](C)[C@@](O)(O2)C(=O)C(=O)N2CCCC[C@H]2C(=O)O[C@H]([C@H](C)C[C@@H]2CC[C@@H](OCCO)[C@H](OC)C2)CC(=O)[C@H](C)/C=C(\C)[C@@H](O)[C@@H](OC)C(=O)[C@H](C)C[C@H](C)/C=C/C=C/C=C/1C`, the Potency [7] was 11.9 µM (active), the Potency [1] was “inactive” and the Potency [3] was “inactive”. For the same molecule, the max activation [4] was -9.27% and the Potency [5] was “inactive”.
In the case of `Cc1c(Cl)cccc1Nc1ncccc1C(=O)O`, the Potency [7] is reported as “inactive”, the Potency [2] is reported as “inactive” and the Potency [3] is reported as “inactive”. For the same molecule, the max activation [4] was 0.0958%, the Potency [5] was “inactive” and the Potency [6] was “inactive”.
In the case of `CN(C)C(=O)CCSC(SCCC(=O)O)c1cccc(/C=C/c2ccc3ccc(Cl)cc3n2)c1` (stereo not drawn), the Potency [1] is reported as 1.88 µM (active), the Potency [3] is reported as “inactive” and the Potency [4] is reported as 4.47 µM (active). The Potency [5] was “inactive” and the Potency [6] was 8.91 µM (active).
In the case of `CC(CCc1ccc(O)cc1)NCC(O)c1ccc(O)cc1` (stereo not drawn), the Potency [1] is reported as “inactive”, the Potency [8] is reported as “inactive” and the Potency [2] is reported as “inactive”. For the same molecule, the Potency [3] was “inactive”, the max activation [4] was -0.789% and the Potency [5] was “inactive”. The Potency [6] was “inactive”.
In the case of `c1ccc2cc(C3=NCCN3)ccc2c1`, the Potency [7] is reported as “inactive”, the Potency [8] is reported as “inactive” and the Potency [2] is reported as “inactive”. The Potency [3] was “inactive”, the max activation [4] was -0.34% and the Potency [5] was “inactive”. The Potency [6] was “inactive”.
For `CCCCCCCCCCCCCCCCOCCOCCOCCOCCOCCOCCOCCOCCOCCOCCOCCOCCOCCOCCOCCOCCOCCOCCOCCOCCO`, the Potency [1] was “inactive”, the Potency [3] was “inactive” and the max activation [4] was -15.6%. For the same molecule, the Potency [5] was “inactive” and the Potency [6] was “inactive”.
In the case of `COC(=O)[C@H]1[C@H]2C[C@@H]3c4[nH]c5cc(OC)ccc5c4CCN3C[C@H]2C[C@H](OC)[C@@H]1OC`, the Potency [7] is reported as “inactive”, the Potency [8] is reported as “inactive” and the Potency [3] is reported as “inactive”. For the same molecule, the max activation [4] was 6.76% and the Potency [5] was “inactive”.
With `CC(C)[C@@H]1CC[C@@H](C)C[C@H]1OC(=O)c1ccccc1O` the Potency [7] was “inactive”, the Potency [1] was “inactive” and the Potency [8] was “inactive”. The Potency [3] was “inactive”, the max activation [4] was -0.772% and the Potency [6] was “inactive”.
With `CO[C@H]1C=CO[C@@]2(C)Oc3c(C)c(O)c4c(O)c(c5c(nc6cc(C)ccn65)c4c3C2=O)NC(=O)/C(C)=C\C=C[C@H](C)[C@H](O)[C@@H](C)[C@@H](O)[C@@H](C)[C@H](OC(C)=O)[C@@H]1C` the Potency [3] was “inactive”, the max activation [4] was -6.53% and the Potency [6] was 10 µM (active).
In the case of `CO[C@H]1O[C@@H]2O[C@@]3(C)CC[C@H]4[C@H](C)CC[C@@H]([C@H]1C)[C@@]24OO3`, the Potency [7] is reported as “inactive”, the Potency [1] is reported as “inactive” and the Potency [8] is reported as “inactive”. For the same molecule, the Potency [2] was “inactive”, the Potency [3] was “inactive” and the max activation [4] was -2.27%. For the same molecule, the Potency [5] was “inactive”.
For `CC(C)c1nc(N(C)S(C)(=O)=O)nc(-c2ccc(F)cc2)c1/C=C/C(O)CC(O)CC(=O)O` (stereo not drawn), the Potency [7] was “inactive”, the Potency [1] was “inactive” and the Potency [8] was “inactive”. For the same molecule, the Potency [3] was “inactive”, the max activation [4] was 0.498% and the Potency [6] was “inactive”.
In the case of `Cc1cc(C)c(NC(=O)C[C@H](CC(=O)O)c2cccc3ccccc23)c(C(=O)N2CCC3(CCCC3)CC2)c1`, the Potency [7] is reported as “inactive”, the Potency [1] is reported as “inactive” and the Potency [8] is reported as “inactive”. The Potency [2] was “inactive”, the Potency [3] was “inactive” and the max activation [4] was 1.3%. The Potency [5] was “inactive”.
For `CO/N=C(\C(=O)N[C@@H]1C(=O)N2C(C(=O)O)=C(CSC(=O)c3ccco3)CS[C@H]12)c1csc(N)n1`, the Potency [7] was “inactive”, the Potency [1] was “inactive” and the Potency [8] was “inactive”. The Potency [2] was “inactive”, the Potency [3] was “inactive” and the max activation [4] was -5.54%. For the same molecule, the Potency [6] was “inactive”.
With `O=C(O)CO.[NH2-].[NH2-].[Pt+2]` the Potency [7] was “inactive”, the Potency [1] was “inactive” and the Potency [8] was “inactive”. For the same molecule, the Potency [2] was “inactive”, the Potency [3] was “inactive” and the max activation [4] was -2.14%. For the same molecule, the Potency [6] was “inactive”.
With `CC(C)=CCC/C(C)=C/C=C/C(C)=C/C=C/C(C)=C/C=C/C=C(C)/C=C/C=C(C)/C=C/C=C(\C)CCC=C(C)C` the Potency [7] was “inactive”, the Potency [1] was “inactive” and the Potency [8] was “inactive”. For the same molecule, the Potency [3] was “inactive”, the max activation [4] was 2.83% and the Potency [6] was “inactive”.
With `CCCc1ccc(C(=O)O)cc1` the Potency [7] was “inactive”, the Potency [1] was “inactive” and the Potency [8] was “inactive”. For the same molecule, the Potency [3] was “inactive”, the max activation [4] was -2.43% and the Potency [6] was “inactive”.
In the case of `COc1cc2c(cc1OC)[C@@H](c1ccccc1)CN(C)CC2`, the Potency [7] is reported as “inactive”, the Potency [1] is reported as “inactive” and the Potency [8] is reported as “inactive”. For the same molecule, the Potency [2] was “inactive”, the Potency [3] was “inactive” and the max activation [4] was 1.99%. The Potency [5] was “inactive”.
With `CC1(C)S[C@@H]2[C@H](NC(=O)C3(N)CCCCC3)C(=O)N2[C@H]1C(=O)O` the Potency [7] was “inactive”, the Potency [1] was “inactive” and the Potency [3] was “inactive”. For the same molecule, the max activation [4] was -4.4% and the Potency [6] was “inactive”.
In the case of `CN[C@@H]1[C@@H](O)[C@@H](O[C@@H]2[C@@H](O)[C@H](O[C@H]3O[C@H](CN)[C@@H](O)[C@H](O)[C@H]3O)[C@@H](N)C[C@H]2NC(=O)C(O)CN)OC[C@]1(C)O` (stereo partly drawn), the Potency [7] is reported as “inactive”, the Potency [1] is reported as “inactive” and the Potency [8] is reported as “inactive”. For the same molecule, the Potency [3] was “inactive”, the max activation [4] was -5.41% and the Potency [6] was “inactive”.
